Measurements reported in the supplement of paper PMC8728848.
Only a selection was taken, and the strongest signals are over-represented in it overall.

Key:
Experiment in all cases: glycan array binding signal (z-score within array); higher = stronger binding
Settings in all cases: glycan notation: IUPAC condensed, linker removed
Fuc(a1-2)Gal(b1-3)GalNAc = molecular target: Fuc(a1-2)Gal(b1-3)GalNAc
How it was run: (§1)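 Columns mapping to the same glycan were averaged after glycan names were converted to IUPAC-condensed notation. The data come from 3228 arrays in the Consortium for Functional Glycomics database, limited to those with an available protein sequence. Binding is reported as a within-array Z-score averaged across arrays of one protein sequence and across linkers.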

[1] = molecular target: Fuc(a1-2)Gal(b1-4)GlcNAc(b1-3)Gal(b1-4)GlcNAc
How it was run: as §1

[2] = molecular target: Fuc(a1-2)[GalNAc(a1-3)]Gal
How it was run: as §1

[3] = molecular target: Fuc(a1-2)[GalNAc(b1-3)]Gal
How it was run: as §1

Gal(a1-3)Gal = molecular target: Gal(a1-3)Gal
How it was run: as §1

Gal(a1-6)Glc = molecular target: Gal(a1-6)Glc
How it was run: as §1

[4] = molecular target: Gal(b1-3)GalNAc(b1-4)Gal(b1-4)Glc
How it was run: as §1

[5] = molecular target: Gal(b1-3)[Fuc(a1-4)]GlcNAc(b1-3)Gal(b1-4)GlcNAc
How it was run: as §1

Gal(b1-4)Glc = molecular target: Gal(b1-4)Glc
How it was run: as §1

[6] = molecular target: Gal(b1-4)GlcNAc(b1-6)Gal(b1-4)GlcNAc(b1-6)GalNAc
How it was run: as §1

Gal3S(b1-3)GlcNAc = molecular target: Gal3S(b1-3)GlcNAc
How it was run: as §1

Gal3S(b1-4)Glc6S = molecular target: Gal3S(b1-4)Glc6S
How it was run: as §1

Gal3S6S(b1-4)GlcNAc6S = molecular target: Gal3S6S(b1-4)GlcNAc6S
How it was run: as §1

[7] = molecular target: Man(a1-3)[Man(a1-6)]Man(a1-6)[Man(a1-3)]Man(b1-4)GlcNAc(b1-4)GlcNAc
How it was run: as §1

[8] = molecular target: Neu5Ac(a2-3)Gal(b1-4)GlcNAc(b1-3)Gal(b1-4)GlcNAc(b1-3)Gal(b1-4)GlcNAc
How it was run: as §1

[9] = molecular target: Neu5Gc(a2-3)Gal(b1-3)[Fuc(a1-4)]GlcNAc
How it was run: as §1

[10] = molecular target: Neu5Gc(a2-3)Gal(b1-4)GlcNAc
How it was run: as §1

B1: LKITALY (Gibberella zeae) (protein)
chain: MGNFHESSNNIWLEDGHILHAECGNGEGDYVESTLDLDYYIGNDDGSFSWGGENFSGSASNITLDIEGDDNIPVLRAELNPMDGDPVEANVNLSERIGNDCGTLIFLA
B1 was tested, and the “glycan array binding signal (z-score)” value (Fuc(a1-2)Gal(b1-3)GalNAc) was -0.361, the “glycan array binding signal (z-score)” value [1] was -0.364 and the “glycan array binding signal (z-score)” value [2] was -0.347. For the same binder, the “glycan array binding signal (z-score)” value [3] was -0.36, the “glycan array binding signal (z-score)” value (Gal(a1-3)Gal) was -0.354 and the “glycan array binding signal (z-score)” value (Gal(a1-6)Glc) was -0.352. The “glycan array binding signal (z-score)” value [4] was -0.358, the “glycan array binding signal (z-score)” value [5] was -0.337 and the “glycan array binding signal (z-score)” value (Gal(b1-4)Glc) was -0.357. For the same binder, the “glycan array binding signal (z-score)” value [6] was -0.342, the “glycan array binding signal (z-score)” value (Gal3S(b1-3)GlcNAc) was 4.13 and the “glycan array binding signal (z-score)” value (Gal3S(b1-4)Glc6S) was 2.82. The “glycan array binding signal (z-score)” value (Gal3S6S(b1-4)GlcNAc6S) was 3.55, the “glycan array binding signal (z-score)” value [7] was -0.347 and the “glycan array binding signal (z-score)” value [8] was 3.85. For the same binder, the “glycan array binding signal (z-score)” value [9] was -0.358 and the “glycan array binding signal (z-score)” value [10] was 3.69.
